Laboratory results: the supplement of paper PMC10849652
Of roughly 7,900 targets only a part is listed; those with a hit were picked by preference. About 0.6% of all pairs of compound and target were hits.

Columns and labels:
Test in all cases: log2 fold change, soluble protein after heating vs DMSO (PISA); higher = thermal stabilisation; K562 cells, 10 uM, 30 min; active = over 0.2 and 3.5 SD of the protein, either way, in both replicates (recomputed)
bafetinib = compound: Cc1ccc(NC(=O)c2ccc(CN3CC[C@H](N(C)C)C3)c(C(F)(F)F)c2)cc1Nc1nccc(-c2cncnc2)n1 [bafetinib]
Outline: (§1)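 K562 cells at 2×10^6 cells/mL were given 10 μM compound for 30 min. Aliquots then went through 3 min of heating across 48°C-58°C, were pooled, and were extracted in PBS with 0.5% NP-40 at 4°C, and the supernatant after 21,000xg for 90 min was quantified by TMTpro 16plex LC-MS/MS with channel sums equalised. Thermal stability relative to control samples, from duplicates, is given as log2 fold change.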

[1] = compound: Cc1cccc(CC(=O)N2CCc3c2ccc(-c2cn(C)c4ncnc(N)c24)c3F)n1
Outline: as §1

nilotinib = compound: Cc1cn(-c2cc(NC(=O)c3ccc(C)c(Nc4nccc(-c5cccnc5)n4)c3)cc(C(F)(F)F)c2)cn1 [nilotinib]
Outline: as §1

[2] = compound: Cc1nc(Nc2n[nH]c3c2CN(C(=O)N[C@H](CN(C)C)c2ccccc2)C3(C)C)c2sccc2n1
Outline: as §1

dasatinib = compound: Cc1nc(Nc2ncc(C(=O)Nc3c(C)cccc3Cl)s2)cc(N2CCN(CCO)CC2)n1 [dasatinib]
Outline: as §1

[3] = compound: Cc1ncc(-c2ccnc(Nc3ccc(S(C)(=O)=O)cc3)n2)n1C(C)C
Outline: as §1

[4] = compound: Cn1cc(-c2ccc3c(c2)CCN3C(=O)Cc2cccc(C(F)(F)F)c2)c2c(N)ncnc21
Outline: as §1

[5] = compound: Cn1cc(-c2ccc3nnc(C(F)(F)c4ccc5ncccc5c4)n3n2)cn1
Outline: as §1

tipifarnib = compound: Cn1cncc1[C@@](N)(c1ccc(Cl)cc1)c1ccc2c(c1)c(-c1cccc(Cl)c1)cc(=O)n2C [tipifarnib]
Outline: as §1

mubritinib = compound: FC(F)(F)c1ccc(/C=C/c2nc(COc3ccc(CCCCn4ccnn4)cc3)co2)cc1 [mubritinib]
Outline: as §1

Measured: log2 fold change

THADA (UniProt Q6YHU6)
inactive: bafetinib 0 | [1] 0.027 | nilotinib -0.068 | [2] 0.045 | dasatinib -0.15 | [3] -0.028 | [4] 0.098 | [5] 0.055 | tipifarnib -0.1 | mubritinib 0.123

SOAT1 (UniProt P35610)
active: nilotinib 0.566
inactive: bafetinib 0.085 | [1] 0.011 | [2] -0.001 | dasatinib 0.257 | [3] -0.021 | [4] 0.031 | [5] -0.058 | tipifarnib 0.039 | mubritinib 0.096

TK1 (UniProt K7ERV3)
inactive: bafetinib -0.03 | [1] 0.022 | nilotinib -0.108 | [2] -0.018 | dasatinib 0.018 | [3] -0.076 | [4] 0.176 | [5] 0.016 | tipifarnib 0.03 | mubritinib 0.037

TBC1D15 isoform 3 (UniProt Q8TC07)
inactive: bafetinib -0.026 | [1] 0.059 | nilotinib -0.116 | [2] -0.098 | dasatinib -0.133 | [3] -0.004 | [4] -0.052 | [5] 0.011 | tipifarnib -0.134 | mubritinib 0.054

SLC25A4 (UniProt P12235)
inactive: bafetinib -0.027 | [1] -0.097 | nilotinib -0.004 | [2] -0.03 | dasatinib 0.033 | [3] -0.014 | [4] 0.022 | [5] -0.005 | tipifarnib 0.026 | mubritinib -0.024

STK17B (UniProt O94768)
inactive: bafetinib 0.024

TIMM21 (UniProt Q9BVV7)
inactive: bafetinib -0.149 | [1] 0.058 | nilotinib -0.011 | [2] -0.014 | dasatinib 0.011 | [3] -0.003 | [4] 0.025 | [5] 0.074 | tipifarnib 0.055 | mubritinib -0.011

SPTBN1 (UniProt Q01082)
inactive: bafetinib 0.064 | [1] -0.017 | nilotinib -0.01 | [2] -0.145 | dasatinib -0.043 | [3] 0.054 | [4] -0.009 | [5] -0.007 | tipifarnib -0.045 | mubritinib -0.075

STK26 (UniProt Q9P289)
active: dasatinib -0.319
inactive: bafetinib -0.057 | [1] 0.026 | nilotinib -0.089 | [2] 0.198 | [3] -0.057 | [4] -0.058 | [5] 0.015 | tipifarnib -0.036 | mubritinib -0.036

SNUPN (UniProt O95149)
inactive: bafetinib -0.031 | [1] 0.006 | nilotinib -0.025 | [2] -0.009 | dasatinib -0.051 | [3] 0.018 | [4] 0.013 | [5] -0.054 | tipifarnib 0.003 | mubritinib 0.06

STX17 (UniProt P56962)
inactive: bafetinib -0.049 | [1] -0.028 | nilotinib 0.028 | [2] -0.057 | dasatinib -0.027 | [3] -0.051 | [4] 0.071 | [5] 0.002 | tipifarnib -0.012 | mubritinib 0.074

TLK1 (UniProt Q9UKI8)
active: [2] -0.399
inactive: bafetinib -0.071 | [1] 0 | nilotinib -0.073 | dasatinib -0.028 | [3] 0.007 | [4] 0.06 | [5] 0.026 | tipifarnib 0.01 | mubritinib 0.011

SNX1 (UniProt Q13596)
UniProt Q13596, sequence (Q13596 whole entry, looked up): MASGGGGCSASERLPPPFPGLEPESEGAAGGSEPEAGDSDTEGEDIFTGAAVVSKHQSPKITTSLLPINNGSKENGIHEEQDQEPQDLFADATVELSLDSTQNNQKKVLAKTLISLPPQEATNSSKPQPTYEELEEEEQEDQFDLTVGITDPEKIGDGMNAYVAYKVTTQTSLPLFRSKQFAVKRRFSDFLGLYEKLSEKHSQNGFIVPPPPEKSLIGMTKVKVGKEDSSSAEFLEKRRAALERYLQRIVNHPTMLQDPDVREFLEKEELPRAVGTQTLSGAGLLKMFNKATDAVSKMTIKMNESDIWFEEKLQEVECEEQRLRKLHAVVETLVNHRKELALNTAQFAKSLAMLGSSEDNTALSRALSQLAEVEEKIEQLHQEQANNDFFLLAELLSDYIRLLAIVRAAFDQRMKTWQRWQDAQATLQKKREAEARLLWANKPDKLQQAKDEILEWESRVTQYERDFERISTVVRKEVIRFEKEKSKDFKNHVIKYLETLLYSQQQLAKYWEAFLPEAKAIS
inactive: bafetinib -0.149 | [1] 0.146 | nilotinib -0.133 | [2] 0 | dasatinib -0.191 | [4] 0.07 | [5] -0.028 | tipifarnib -0.002 | mubritinib 0.057
active: [3] -0.45

TBRG4 (UniProt Q969Z0)
inactive: bafetinib -0.137 | [1] -0.035 | nilotinib -0.027 | [2] -0.291 | dasatinib -0.513 | [3] 0.006 | [4] 0.095 | [5] 0.003 | tipifarnib -0.317 | mubritinib -0.277

SP1 (UniProt P08047)
UniProt P08047, sequence (P08047 whole entry, looked up): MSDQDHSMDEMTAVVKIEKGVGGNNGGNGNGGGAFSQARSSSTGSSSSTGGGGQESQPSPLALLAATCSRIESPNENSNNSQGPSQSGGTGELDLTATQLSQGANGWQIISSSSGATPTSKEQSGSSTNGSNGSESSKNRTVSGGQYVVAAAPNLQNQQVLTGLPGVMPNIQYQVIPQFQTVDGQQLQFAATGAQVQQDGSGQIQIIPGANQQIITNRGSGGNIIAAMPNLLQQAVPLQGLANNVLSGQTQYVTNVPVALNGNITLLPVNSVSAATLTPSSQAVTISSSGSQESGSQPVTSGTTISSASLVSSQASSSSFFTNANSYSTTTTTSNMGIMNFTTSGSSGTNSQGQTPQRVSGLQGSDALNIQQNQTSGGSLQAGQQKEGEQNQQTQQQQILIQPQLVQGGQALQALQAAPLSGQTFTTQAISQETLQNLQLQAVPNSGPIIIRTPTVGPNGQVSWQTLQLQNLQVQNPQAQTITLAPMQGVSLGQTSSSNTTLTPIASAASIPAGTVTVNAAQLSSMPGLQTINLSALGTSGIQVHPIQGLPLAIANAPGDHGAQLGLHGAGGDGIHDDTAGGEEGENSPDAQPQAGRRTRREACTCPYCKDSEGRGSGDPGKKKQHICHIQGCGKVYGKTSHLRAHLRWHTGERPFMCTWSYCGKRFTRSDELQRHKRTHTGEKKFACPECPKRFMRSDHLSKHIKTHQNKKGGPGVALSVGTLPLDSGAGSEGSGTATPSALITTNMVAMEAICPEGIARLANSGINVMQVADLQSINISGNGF
inactive: bafetinib -0.041 | [1] -0.006 | nilotinib 0.005 | [2] -0.003 | dasatinib -0.005 | [3] -0.02 | [4] -0.018 | [5] 0.091 | tipifarnib 0.01 | mubritinib -0.023

STX7 (UniProt O15400)
inactive: bafetinib -0.06 | [1] -0.135 | nilotinib 0.009 | [2] 0.013 | dasatinib 0.03 | [3] -0.017 | [4] -0.007 | [5] 0.029 | tipifarnib 0.025 | mubritinib 0.007

SSB (UniProt P05455)
UniProt P05455, sequence (P05455 whole entry, looked up): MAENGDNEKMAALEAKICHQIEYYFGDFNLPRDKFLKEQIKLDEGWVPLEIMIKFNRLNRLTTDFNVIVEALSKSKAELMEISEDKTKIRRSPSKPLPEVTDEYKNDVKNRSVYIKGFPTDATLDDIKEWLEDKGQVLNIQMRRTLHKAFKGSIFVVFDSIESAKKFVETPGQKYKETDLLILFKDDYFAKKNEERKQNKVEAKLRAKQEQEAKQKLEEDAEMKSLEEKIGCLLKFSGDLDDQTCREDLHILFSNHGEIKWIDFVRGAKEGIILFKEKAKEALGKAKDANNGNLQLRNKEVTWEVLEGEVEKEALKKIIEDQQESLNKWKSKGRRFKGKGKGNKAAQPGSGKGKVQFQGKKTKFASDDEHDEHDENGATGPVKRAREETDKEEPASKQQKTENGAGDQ
inactive: bafetinib -0.022 | [1] -0.018 | nilotinib -0.057 | [2] -0.125 | dasatinib -0.06 | [3] -0.123 | [4] -0.048 | [5] -0.02 | tipifarnib 0.051 | mubritinib -0.111

TBC1D9B (UniProt Q66K14)
UniProt Q66K14, sequence (Q66K14 whole entry, looked up): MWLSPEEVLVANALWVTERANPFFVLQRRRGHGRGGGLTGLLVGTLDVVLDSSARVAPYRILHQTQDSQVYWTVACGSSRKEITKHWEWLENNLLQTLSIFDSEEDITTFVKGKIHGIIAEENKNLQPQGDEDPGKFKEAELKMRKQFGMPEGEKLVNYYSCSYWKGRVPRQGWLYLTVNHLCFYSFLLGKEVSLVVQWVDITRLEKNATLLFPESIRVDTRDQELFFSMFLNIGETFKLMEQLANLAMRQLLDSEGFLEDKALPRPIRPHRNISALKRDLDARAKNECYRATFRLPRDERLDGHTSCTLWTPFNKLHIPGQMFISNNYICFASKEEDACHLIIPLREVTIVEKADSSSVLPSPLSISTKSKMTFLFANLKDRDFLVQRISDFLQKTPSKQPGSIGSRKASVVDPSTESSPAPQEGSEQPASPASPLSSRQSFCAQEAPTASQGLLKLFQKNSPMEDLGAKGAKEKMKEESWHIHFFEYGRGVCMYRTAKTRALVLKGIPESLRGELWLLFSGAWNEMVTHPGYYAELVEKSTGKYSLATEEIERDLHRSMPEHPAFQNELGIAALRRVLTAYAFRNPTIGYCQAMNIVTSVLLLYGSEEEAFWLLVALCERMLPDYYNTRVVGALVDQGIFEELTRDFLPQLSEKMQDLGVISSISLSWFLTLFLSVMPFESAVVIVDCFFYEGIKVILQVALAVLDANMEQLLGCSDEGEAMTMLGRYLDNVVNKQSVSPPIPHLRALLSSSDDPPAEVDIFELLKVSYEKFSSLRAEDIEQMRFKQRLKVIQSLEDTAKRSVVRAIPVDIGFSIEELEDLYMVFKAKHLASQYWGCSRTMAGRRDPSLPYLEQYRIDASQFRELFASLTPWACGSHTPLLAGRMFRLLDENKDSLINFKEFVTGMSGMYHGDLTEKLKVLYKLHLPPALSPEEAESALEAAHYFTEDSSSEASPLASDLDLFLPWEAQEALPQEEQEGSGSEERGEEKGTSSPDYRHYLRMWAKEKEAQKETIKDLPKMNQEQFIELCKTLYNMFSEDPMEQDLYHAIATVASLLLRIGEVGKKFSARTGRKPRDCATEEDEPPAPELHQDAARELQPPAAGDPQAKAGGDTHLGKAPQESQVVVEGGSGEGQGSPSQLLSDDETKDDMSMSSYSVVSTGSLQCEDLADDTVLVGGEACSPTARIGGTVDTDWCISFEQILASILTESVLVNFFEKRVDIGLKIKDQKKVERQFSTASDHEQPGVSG
inactive: bafetinib -0.262 | [1] -0.042 | nilotinib -0.055 | [2] 0.053 | dasatinib -0.156 | [3] -0.034 | [4] 0.07 | [5] -0.06 | tipifarnib 0.019 | mubritinib 0.203

STAT6 (UniProt P42226)
UniProt P42226, sequence (P42226 whole entry, looked up): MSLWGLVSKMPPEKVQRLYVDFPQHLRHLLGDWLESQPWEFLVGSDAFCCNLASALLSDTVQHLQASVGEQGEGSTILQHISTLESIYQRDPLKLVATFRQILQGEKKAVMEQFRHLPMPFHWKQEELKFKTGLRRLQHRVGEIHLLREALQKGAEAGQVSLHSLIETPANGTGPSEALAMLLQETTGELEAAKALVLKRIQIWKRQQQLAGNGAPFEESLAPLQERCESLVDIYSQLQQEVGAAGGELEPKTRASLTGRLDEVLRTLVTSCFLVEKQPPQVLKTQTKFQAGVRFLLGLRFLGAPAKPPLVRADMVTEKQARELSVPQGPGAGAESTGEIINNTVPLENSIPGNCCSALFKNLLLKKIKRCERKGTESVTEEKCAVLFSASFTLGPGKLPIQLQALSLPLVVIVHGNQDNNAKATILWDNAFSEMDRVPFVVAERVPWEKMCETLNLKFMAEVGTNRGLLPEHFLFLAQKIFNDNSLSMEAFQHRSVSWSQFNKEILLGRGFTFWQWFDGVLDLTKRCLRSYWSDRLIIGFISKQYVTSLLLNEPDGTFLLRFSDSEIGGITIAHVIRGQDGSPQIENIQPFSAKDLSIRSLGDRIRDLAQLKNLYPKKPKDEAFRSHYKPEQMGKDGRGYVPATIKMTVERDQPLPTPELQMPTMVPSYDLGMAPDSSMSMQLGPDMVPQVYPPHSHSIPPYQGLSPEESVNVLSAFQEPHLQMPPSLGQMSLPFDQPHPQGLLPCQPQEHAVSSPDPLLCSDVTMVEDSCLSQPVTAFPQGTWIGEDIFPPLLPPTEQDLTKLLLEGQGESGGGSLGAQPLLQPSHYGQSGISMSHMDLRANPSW
active: [1] 0.502
inactive: bafetinib 0.027 | nilotinib -0.082 | [2] -0.181 | dasatinib -0.115 | [3] 0.155 | [4] -0.099 | [5] -0.042 | tipifarnib -0.164 | mubritinib 0.179

SULT1A1 (UniProt P50225)
inactive: bafetinib -0.067 | [1] 0.222 | nilotinib -0.072 | [2] -0.065 | dasatinib -0.172 | [3] -0.002 | tipifarnib -0.097 | mubritinib -0.069
active: [4] 0.333 | [5] 0.353

SLC39A11 (UniProt Q8N1S5)
UniProt Q8N1S5, sequence (Q8N1S5 whole entry, looked up): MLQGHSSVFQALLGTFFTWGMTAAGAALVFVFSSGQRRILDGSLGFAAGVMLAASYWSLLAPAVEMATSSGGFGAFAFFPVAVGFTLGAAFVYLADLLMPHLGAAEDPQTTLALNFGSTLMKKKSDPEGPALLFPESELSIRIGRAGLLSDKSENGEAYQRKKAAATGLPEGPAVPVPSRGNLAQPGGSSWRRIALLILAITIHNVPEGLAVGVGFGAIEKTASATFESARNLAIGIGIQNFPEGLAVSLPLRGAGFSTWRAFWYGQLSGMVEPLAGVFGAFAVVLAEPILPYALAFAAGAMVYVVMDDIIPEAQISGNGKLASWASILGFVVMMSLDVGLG
inactive: bafetinib -0.13 | [1] -0.043 | nilotinib -0.028 | [2] 0.001 | dasatinib 0.058 | [3] 0.248 | [4] 0.128 | [5] 0.002 | tipifarnib 0.048 | mubritinib -0.005

SMAD2 (UniProt Q15796)
UniProt Q15796, sequence (Q15796 whole entry, looked up): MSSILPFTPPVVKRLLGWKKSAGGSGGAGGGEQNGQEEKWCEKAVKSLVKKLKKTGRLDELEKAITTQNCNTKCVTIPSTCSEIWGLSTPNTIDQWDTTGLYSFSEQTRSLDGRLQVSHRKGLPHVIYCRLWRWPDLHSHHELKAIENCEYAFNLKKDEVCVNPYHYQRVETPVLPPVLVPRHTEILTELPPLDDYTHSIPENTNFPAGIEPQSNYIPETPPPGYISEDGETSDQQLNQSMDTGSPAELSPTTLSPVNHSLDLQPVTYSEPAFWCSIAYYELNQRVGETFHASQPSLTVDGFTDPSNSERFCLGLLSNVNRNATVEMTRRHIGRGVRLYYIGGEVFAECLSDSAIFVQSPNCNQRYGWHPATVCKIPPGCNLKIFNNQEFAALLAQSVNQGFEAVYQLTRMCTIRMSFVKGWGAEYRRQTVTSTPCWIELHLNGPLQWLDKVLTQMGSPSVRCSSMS
inactive: bafetinib -0.019 | [1] -0.037 | nilotinib -0.085 | [2] -0.123 | dasatinib -0.13 | [3] -0.14 | [4] 0.023 | [5] 0.057 | tipifarnib 0.012 | mubritinib 0.022

SNX3 (UniProt O60493)
inactive: bafetinib 0.01 | [1] 0.032 | nilotinib -0.034 | [2] 0.035 | dasatinib -0.163 | [4] -0.03 | [5] 0.001 | tipifarnib 0.019 | mubritinib -0.108
active: [3] -0.339

TERF2IP (UniProt Q9NYB0)
UniProt Q9NYB0, sequence (Q9NYB0 whole entry, looked up): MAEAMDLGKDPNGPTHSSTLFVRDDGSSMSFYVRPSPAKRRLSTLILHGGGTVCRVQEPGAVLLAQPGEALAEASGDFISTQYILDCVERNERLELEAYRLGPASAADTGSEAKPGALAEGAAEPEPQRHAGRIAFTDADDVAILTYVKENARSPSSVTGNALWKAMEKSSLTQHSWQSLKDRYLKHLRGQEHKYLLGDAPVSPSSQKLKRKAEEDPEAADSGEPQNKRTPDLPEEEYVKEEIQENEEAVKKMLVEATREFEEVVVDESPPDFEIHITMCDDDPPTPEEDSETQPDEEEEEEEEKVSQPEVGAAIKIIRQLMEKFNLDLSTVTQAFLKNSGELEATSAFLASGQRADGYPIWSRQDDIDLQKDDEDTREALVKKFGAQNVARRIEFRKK
inactive: bafetinib -0.051 | [1] -0.008 | nilotinib -0.006 | [2] -0.163 | dasatinib -0.028 | [3] -0.128 | [4] -0.078 | [5] -0.033 | tipifarnib 0.074 | mubritinib -0.014

SLC7A6OS (UniProt Q96CW6)
inactive: bafetinib -0.062 | [1] 0.15 | nilotinib -0.019 | [2] -0.035 | dasatinib 0.004 | [3] -0.031 | [4] 0.026 | [5] -0.13 | tipifarnib 0.06 | mubritinib 0.058

SNX11 (UniProt Q9Y5W9)
inactive: bafetinib -0.259 | [1] 0.081 | nilotinib -0.033 | [2] -0.108 | dasatinib -0.022 | [4] 0.077 | [5] 0.002 | tipifarnib 0.178 | mubritinib -0.015
active: [3] -0.44

SLC25A42 (UniProt Q86VD7)
inactive: bafetinib -0.081 | [1] -0.069 | nilotinib 0.009 | [2] -0.024 | dasatinib -0.025 | [3] 0.048 | [4] -0.022 | [5] -0.049 | tipifarnib 0.017 | mubritinib 0.051

STK25 (UniProt O00506)
active: [2] 0.257
inactive: bafetinib -0.015 | [1] -0.055 | nilotinib -0.083 | dasatinib -0.133 | [3] -0.033 | [4] 0.008 | [5] 0.007 | tipifarnib 0.042 | mubritinib -0.013
